According to PubChem BioAssay (NCI):
About 83,000 compounds went through this panel and 20% of them were active in at least one assay; those are over-represented in the sample as a whole.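 48-hour exposure, single concentration, 96-well plates; percent growth endpoint where 0 means no net growth. Active: below 10.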 Unmarked numbers belong to inactive results. Calls of active or inactive are those of the source.

Experiments:
Assay in all cases: NCI-60 one-dose screen, 48 h (100 = growth as untreated, 0 = no growth, -100 = all killed)
Conditions in all cases: 10 µM unless noted
SR leukemia = tested on: SR leukemia
RPMI-8226 leukemia = tested on: RPMI-8226 leukemia
OVCAR-8 ovarian = tested on: OVCAR-8 ovarian
OVCAR-5 ovarian = tested on: OVCAR-5 ovarian
SK-OV-3 ovarian = tested on: SK-OV-3 ovarian
OVCAR-3 ovarian = tested on: OVCAR-3 ovarian
HS 578T breast = tested on: HS 578T breast
NCI/ADR-RES ovarian = tested on: NCI/ADR-RES ovarian
OVCAR-4 ovarian = tested on: OVCAR-4 ovarian
IGROV1 ovarian = tested on: IGROV1 ovarian

Compound	growth (SR leukemia)	growth (RPMI-8226 leukemia) [%]	growth (OVCAR-8 ovarian) [%]	growth (OVCAR-5 ovarian) [%]	growth (SK-OV-3 ovarian) [%]	growth (OVCAR-3 ovarian)	growth (HS 578T breast)	growth (NCI/ADR-RES ovarian)	growth (OVCAR-4 ovarian) [%]	growth (IGROV1 ovarian)
C=C1C(=O)O[C@H]2[C@H](O)[C@@H](C)CCC/C(C)=C/CC[C@@]3(C)O[C@@H]3C[C@@H]12	94.3%	99.8	88.7	95.8	96.8	72.6%	98.4%	97.6%	–	–
COc1ccc([N+](=O)[O-])c(/C=C/C(=O)c2ccccn2)c1	26.5%	52.6	–	90.5	96	86.1%	91.4%	–	72.2	60.8%
COC(=O)c1cc(-c2cccs2)c(C#N)c(N)c1C#N	94.5%	99.7	98.9	105	101	108%	102%	106%	–	94.2%
O=C(NNC(=S)Nc1ccccc1)c1ccccn1	9.67% (active)	37.6	23.2	51.3	33.5	33.6%	65.8%	24.7%	–	21.2%
C#CCN1C(=O)/C(=c2\sc3n(c2=O)C2C(NN=3)N(CC)C(=O)N2CC)c2ccccc21 (stereo not given)	10.1%	18.6	25.4	33.5	–	-13.6% (active)	-5.36% (active)	-4.94% (active)	–	27.6%
COc1ccc(N=C2NN=C(c3ccc(F)cc3)CS2)cc1OC	53%	74.4	105	85.7	104	96.6%	110%	97.6%	–	-11.7% (active)
CC(C)(C)c1ccc(S(=O)(=O)Oc2ccc3c4c(c(=O)oc3c2)CCCCC4)cc1	31.4%	40.4	77.2	70	71.4	52.7%	40%	20.1%	–	68.6%
